The supplement of paper PMC8728848
About 410 targets per protein were measured; listed, in parts, are those with the strongest signals and a random draw of the rest.

Tests used:
Assay in all cases: glycan array binding signal (z-score within array); higher = stronger binding
Conditions in all cases: glycan notation: IUPAC condensed, linker removed
[1] = molecular target: Fuc(a1-2)Gal(b1-3)GlcNAc(b1-3)[Gal(b1-4)GlcNAc(b1-6)]Gal(b1-4)Glc
In short: (§1)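 Glycan array data came from 3228 arrays in the Consortium for Functional Glycomics database, and only arrays with an available protein sequence were kept. Glycan names were put into IUPAC-condensed notation, and columns mapping to the same glycan were averaged. The binding signal is a within-array Z-score, averaged across arrays of one protein sequence run at different concentrations or buffers and across linkers. A negative Z-score can be read as non-binding.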

[2] = molecular target: Fuc(a1-2)Gal(b1-3)[Fuc(a1-4)]GlcNAc(b1-3)[Fuc(a1-3)[Gal(b1-4)]GlcNAc(b1-6)]Gal(b1-4)Glc
In short: as §1

[3] = molecular target: Fuc(a1-2)Gal(b1-4)GlcNAc(b1-2)Man(a1-3)[Fuc(a1-2)Gal(b1-4)GlcNAc(b1-2)Man(a1-6)]Man(b1-4)GlcNAc(b1-4)GlcNAc
In short: as §1

[4] = molecular target: Fuc(a1-2)Gal(b1-4)GlcNAc(b1-2)[Fuc(a1-2)Gal(b1-4)GlcNAc(b1-4)]Man(a1-3)[Fuc(a1-2)Gal(b1-4)GlcNAc(b1-2)Man(a1-6)]Man(b1-4)GlcNAc(b1-4)GlcNAc
In short: as §1

[5] = molecular target: Fuc(a1-2)[Gal(a1-3)]Gal(b1-3)GlcNAc(b1-2)Man(a1-3)[Fuc(a1-2)[Gal(a1-3)]Gal(b1-3)GlcNAc(b1-2)Man(a1-6)]Man(b1-4)GlcNAc(b1-4)GlcNAc
In short: as §1

[6] = molecular target: Fuc(a1-2)[Gal(a1-3)]Gal(b1-3)GlcNAc(b1-2)Man(a1-3)[Fuc(a1-2)[Gal(a1-3)]Gal(b1-3)GlcNAc(b1-2)Man(a1-6)]Man(b1-4)GlcNAc(b1-4)[Fuc(a1-6)]GlcNAc
In short: as §1

[7] = molecular target: Fuc(a1-2)[Gal(a1-3)]Gal(b1-4)GlcNAc
In short: as §1

[8] = molecular target: Fuc(a1-2)[Gal(a1-4)]Gal(b1-4)GlcNAc
In short: as §1

[9] = molecular target: Fuc(a1-2)[GalNAc(a1-3)]Gal(b1-3)GlcNAc
In short: as §1

[10] = molecular target: Fuc(a1-2)[GalNAc(a1-3)]Gal(b1-3)GlcNAc(b1-3)GalNAc
In short: as §1

[11] = molecular target: Fuc(a1-2)[GalNAc(a1-3)]Gal(b1-4)GlcNAc(b1-3)Gal(b1-4)GlcNAc
In short: as §1

[12] = molecular target: Fuc(a1-3)[Gal(b1-4)]GlcNAc(b1-2)Man(a1-3)[Fuc(a1-3)[Gal(b1-4)]GlcNAc(b1-2)Man(a1-6)]Man(b1-4)GlcNAc(b1-4)GlcNAc
In short: as §1

[13] = molecular target: Fuc(a1-3)[Gal(b1-4)]GlcNAc(b1-2)Man(a1-3)[Fuc(a1-3)[Gal(b1-4)]GlcNAc(b1-2)Man(a1-6)]Man(b1-4)GlcNAc(b1-4)[Fuc(a1-6)]GlcNAc
In short: as §1

[14] = molecular target: Gal(a1-3)Gal(b1-4)[Fuc(a1-3)]GlcNAc
In short: as §1

[15] = molecular target: Gal(a1-4)Gal(b1-3)GlcNAc(b1-2)Man(a1-3)[Gal(a1-4)Gal(b1-3)GlcNAc(b1-2)Man(a1-6)]Man(b1-4)GlcNAc(b1-4)GlcNAc
In short: as §1

[16] = molecular target: Gal(a1-4)Gal(b1-4)GlcNAc(b1-3)Gal(b1-4)Glc
In short: as §1

Gal(b1-2)Gal = molecular target: Gal(b1-2)Gal
In short: as §1

[17] = molecular target: Gal(b1-4)GlcNAc(b1-2)Man(a1-3)[Gal(b1-4)GlcNAc(b1-2)][GlcNAc(b1-4)]Man(b1-4)GlcNAc(b1-4)GlcNAc
In short: as §1

[18] = molecular target: Gal(b1-4)GlcNAc(b1-3)Gal(b1-4)Glc
In short: as §1

[19] = molecular target: Gal(b1-4)GlcNAc(b1-3)Gal(b1-4)[Fuc(a1-3)]GlcNAc(b1-3)Gal(b1-4)[Fuc(a1-3)]GlcNAc
In short: as §1

Gal3S(b1-4)Glc = molecular target: Gal3S(b1-4)Glc
In short: as §1

[20] = molecular target: GalNAc(a1-3)GalNAc(b1-3)Gal(a1-4)Gal(b1-4)Glc
In short: as §1

[21] = molecular target: GalNAc(b1-3)Gal(a1-6)Gal(b1-4)Glc
In short: as §1

GalNAc(b1-6)GalNAc = molecular target: GalNAc(b1-6)GalNAc
In short: as §1

[22] = molecular target: Glc(a1-4)Glc(a1-4)Glc(a1-4)Glc
In short: as §1

[23] = molecular target: GlcNAc(a1-4)Gal(b1-4)GlcNAc(b1-3)Gal(b1-4)GlcNAc
In short: as §1

GlcNAc(b1-4)GlcNAc = molecular target: GlcNAc(b1-4)GlcNAc
In short: as §1

[24] = molecular target: GlcNAc(b1-4)GlcNAc(b1-4)GlcNAc(b1-4)GlcNAc(b1-4)GlcNAc
In short: as §1

Kdn(a2-3)Gal(b1-4)GlcNAc = molecular target: Kdn(a2-3)Gal(b1-4)GlcNAc
In short: as §1

[25] = molecular target: Kdn(a2-3)Gal(b1-4)[Fuc(a1-3)]GlcNAc
In short: as §1

[26] = molecular target: Man(a1-2)Man(a1-3)[Man(a1-2)Man(a1-6)]Man
In short: as §1

[27] = molecular target: Man(a1-2)Man(a1-6)[Man(a1-3)]Man(a1-6)[Man(a1-2)Man(a1-2)Man(a1-3)]Man
In short: as §1

Man(a1-3)[Man(a1-6)]Man = molecular target: Man(a1-3)[Man(a1-6)]Man
In short: as §1

[28] = molecular target: Man(a1-3)[Man(a1-6)]Man(a1-6)[Man(a1-3)]Man
In short: as §1

Neu5Ac(a2-3)Gal = molecular target: Neu5Ac(a2-3)Gal
In short: as §1

[29] = molecular target: Neu5Ac(a2-3)Gal6S(b1-4)GlcNAc
In short: as §1

[30] = molecular target: Neu5Ac(a2-6)GlcNAc(b1-4)GlcNAc
In short: as §1

[31] = molecular target: Neu5Ac(a2-8)Neu5Ac(a2-8)Neu5Ac
In short: as §1

[32] = molecular target: Neu5Ac(a2-8)Neu5Ac(a2-8)Neu5Ac(a2-3)Gal(b1-4)Glc
In short: as §1

[33] = molecular target: Neu5Ac9Ac(a2-3)Gal(b1-3)GlcNAc
In short: as §1

[34] = molecular target: Neu5Gc(b2-6)Gal(b1-4)GlcNAc
In short: as §1

B1: PGP3 (Chlamydia trachomatis), P0CE18 (protein)
chain: MGNSGFYLYNTQNCVFADNIKVGQMTEPLKDQQIILGTTSTPVAAKMTASDGISLTVSNNPSTNASITIGLDAEKAYQLILEKLGDQILGGIADTIVDSTVQDILDKITTDPSLGLLKAFNNFPITNKIQCNGLFTPRNIETLLGGTEIGKFTVTPKSSGSMFLVSADIIASRMEGGVVLALVREGDSKPYAISYGYSSGVPNLCSLRTRIINTGLTPTTYSLRVGGLESGVVWVNALSNGNDILGITNTSNVSFLEVIPQTNA
glycan array binding signal (z-score) [1]: 0.289 | glycan array binding signal (z-score) [2]: -0.443 | glycan array binding signal (z-score) [3]: -0.053 | glycan array binding signal (z-score) [4]: 2.62 | glycan array binding signal (z-score) [5]: 5.67 | glycan array binding signal (z-score) [6]: 0.251 | glycan array binding signal (z-score) [7]: -1.17 | glycan array binding signal (z-score) [8]: -0.649 | glycan array binding signal (z-score) [9]: 0.499 | glycan array binding signal (z-score) [10]: 2.46 | glycan array binding signal (z-score) [11]: 0.028 | glycan array binding signal (z-score) [12]: 2.78 | glycan array binding signal (z-score) [13]: -0.169 | glycan array binding signal (z-score) [14]: -0.404 | glycan array binding signal (z-score) [15]: 3.06 | glycan array binding signal (z-score) [16]: -0.099 | glycan array binding signal (z-score) (Gal(b1-2)Gal): 0.34 | glycan array binding signal (z-score) [17]: 1.19 | glycan array binding signal (z-score) [18]: -0.67 | glycan array binding signal (z-score) [19]: 0.322 | glycan array binding signal (z-score) (Gal3S(b1-4)Glc): -0.636 | glycan array binding signal (z-score) [20]: 1.04 | glycan array binding signal (z-score) [21]: 2.89 | glycan array binding signal (z-score) (GalNAc(b1-6)GalNAc): 0.114 | glycan array binding signal (z-score) [22]: 0.478 | glycan array binding signal (z-score) [23]: 1.53 | glycan array binding signal (z-score) (GlcNAc(b1-4)GlcNAc): 0.682 | glycan array binding signal (z-score) [24]: 1.18 | glycan array binding signal (z-score) (Kdn(a2-3)Gal(b1-4)GlcNAc): 1.53 | glycan array binding signal (z-score) [25]: 0.816 | glycan array binding signal (z-score) [26]: 0.09 | glycan array binding signal (z-score) [27]: 0.585 | glycan array binding signal (z-score) (Man(a1-3)[Man(a1-6)]Man): -0.232 | glycan array binding signal (z-score) [28]: 0.157 | glycan array binding signal (z-score) (Neu5Ac(a2-3)Gal): 0.478 | glycan array binding signal (z-score) [29]: 2.5 | glycan array binding signal (z-score) [30]: -1.37 | glycan array binding signal (z-score) [31]: 1.11 | glycan array binding signal (z-score) [32]: 2.79 | glycan array binding signal (z-score) [33]: 2.73 | glycan array binding signal (z-score) [34]: -1.1
